In PubChem BioAssay (Tox21):
Records with an inconclusive call do not appear. The source made the active and inactive calls. Unless noted, the call rests on the fitted dose curve.

Tests used:
[1] = Nuclear factor erythroid 2-related factor 2/antioxidant responsive element (Nrf2/ARE) small molecule agonists: qHTS cell viability counter screen in human keratinocytes (AID 1919968; active means well fitted curve in the direction sought with a large enough effect in the repeat runs; an effect the other way counts as inactive or inconclusive; further: nearly all actives have a fitted effect of over 55% in size)
Procedure, shortened: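 After a 5 h attachment period, ARE-reporter keratinocytes were dosed with compounds in DMSO and then cultured 23 h at 37 C. Cell viability came from CellTiter-Fluor signal read after a further 1 h.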

[2] = Nuclear factor erythroid 2-related factor 2/antioxidant responsive element (Nrf2/ARE) small molecule agonists: luciferase reporter gene qHTS assay in human keratinocytes (AID 1919969); further: nearly all actives have a fitted effect of over 35% in size
[3] = biological target: Gonadotropin-releasing hormone receptor (Homo sapiens) (UniProt P30968); assay: Human gonadotropin-releasing hormone receptor (GnRHR) small molecule agonists, calcium flux assay in GnRHR-HEK293 cells (AID 1920063); further: nearly all actives have a fitted effect of over 35% in size
Gonadotropin-releasing hormone receptor (Homo sapiens), sequence (P30968 whole entry, looked up): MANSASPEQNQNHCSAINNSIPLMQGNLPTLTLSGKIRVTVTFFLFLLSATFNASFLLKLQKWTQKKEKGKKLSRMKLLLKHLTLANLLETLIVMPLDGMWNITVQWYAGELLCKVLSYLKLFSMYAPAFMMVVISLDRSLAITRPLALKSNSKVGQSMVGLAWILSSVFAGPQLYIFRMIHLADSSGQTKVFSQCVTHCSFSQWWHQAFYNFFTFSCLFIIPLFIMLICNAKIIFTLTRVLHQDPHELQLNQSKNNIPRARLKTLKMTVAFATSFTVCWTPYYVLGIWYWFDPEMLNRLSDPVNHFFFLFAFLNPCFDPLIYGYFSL
Procedure, shortened: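 We seeded human GnRHR-expressing HEK293 cells for 18 hours, loaded them with calcium dye for an hour at 37 C, added test compounds, and recorded fluorescence intensity kinetically for three minutes.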

[4] = biological target: KiSS-1 receptor (Homo sapiens) (UniProt Q969F8); assay: Human kisspeptin (KISS1R) small molecule agonists, calcium flux assay in KISS1R-HEK293 cells (AID 1920064; active means well fitted curve in the direction sought with a large enough effect in the repeat runs; an effect the other way counts as inactive or inconclusive)
KiSS-1 receptor (Homo sapiens), sequence (Q969F8 whole entry, looked up): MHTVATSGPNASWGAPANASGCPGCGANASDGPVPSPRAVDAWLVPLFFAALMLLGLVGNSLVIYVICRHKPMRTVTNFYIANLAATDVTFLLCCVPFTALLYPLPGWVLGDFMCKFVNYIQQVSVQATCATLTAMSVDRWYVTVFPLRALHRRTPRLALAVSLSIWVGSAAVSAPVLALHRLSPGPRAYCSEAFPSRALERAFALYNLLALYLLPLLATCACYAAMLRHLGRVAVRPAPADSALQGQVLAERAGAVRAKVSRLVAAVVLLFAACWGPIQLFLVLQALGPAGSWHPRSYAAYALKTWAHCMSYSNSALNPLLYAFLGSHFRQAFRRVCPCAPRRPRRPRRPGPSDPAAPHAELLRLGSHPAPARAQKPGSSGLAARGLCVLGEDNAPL
Procedure, shortened: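 Kinetic calcium assay, 1 s sampling over 3 min at Ex/Em 480/540, in HEK293 cells engineered with human KISS1R; compounds delivered in DMSO after 1 h dye loading.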

[5] = G protein-coupled receptor (GPCR) small molecule agonists, calcium flux assay: HEK293 wild type cell line counter screen (AID 1920065)
Procedure, shortened: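 Calcium-sensitive dye, loaded 1 h at 37 C into cells cultured 18 h, reports compound-evoked calcium release as fluorescence (Ex/Em 480/540), measured over 3 min. Agonist mode; 15-point titrations, triplicate.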

[6] = p53 small molecule agonists, cell-based qHTS assay with human liver microsomes (AID 1963577)
Procedure, shortened: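 Cells carrying a p53-responsive bla reporter were rested 5 h (37 C, 5% CO2) before compound transfer. Human liver microsomes plus NADPH, 0.5 mg/mL final apiece, supplied metabolism during the 16 h 37 C exposure.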

[7] = p53 small molecule agonists, cell-based qHTS assay with rat liver microsomes (AID 1963578)
Procedure, shortened: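 Fluorescence from a beta-lactamase reporter under a p53 response element was measured after cells had been incubated 16 h at 37 C with test compound and rat liver microsomes plus NADPH (0.5 mg/mL final each).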

[8] = p53 small molecule agonists, cell-based qHTS assay with human liver microsomes: qHTS cell viability counter screen (AID 1963579); further: nearly all actives have a fitted effect of over 45% in size
Procedure, shortened: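 Seed p53RE-bla cells at 4,000 per well; incubate 5 h at 37 C; add compound, human liver microsomes and NADPH; incubate 16 h at 37 C; add CellTiter-Glo; after 30 min at room temperature, read luminescence.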

[9] = p53 small molecule agonists, cell-based qHTS assay with rat liver microsomes: qHTS cell viability counter screen (AID 1963580); further: nearly all actives have a fitted effect of over 45% in size
Procedure, shortened: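 In HCT-116 cells carrying a p53 response element-bla reporter, compounds were metabolically activated in situ by rat liver microsomes with NADPH over 16 h. Cell ATP content then served as the cytotoxicity measure.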

[10] = p53 small molecule agonists, cell-based qHTS assay: qHTS cell viability counter screen (AID 1963581); further: nearly all actives have a fitted effect of over 45% in size
Procedure, shortened: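 Following 5 h attachment, HCT-116 p53RE-bla cells took up compound for 16 h at 37 C; the reporter was read with B/G FRET substrate (2 h RT), and viability then via CellTiter-Glo ATP luminescence.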

[11] = p53 small molecule agonists, cell-based qHTS assay (AID 1963582; active means well fitted activation curve with a large enough effect in the signal ratio in the repeat runs, not every such curve was filed as active; the % refers to the signal ratio)
Procedure, shortened: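 In this cell-based concentration-response screen, a p53 response element drives beta-lactamase; cells received DMSO-borne compounds after 5 h culture and were incubated a further 16 h before FRET substrate development.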

[12] = biological target: 5-hydroxytryptamine receptor 2A (Homo sapiens) (UniProt P28223); assay: 5-hydroxytryptamine receptor 2A (HTR2A) small molecule antagonists, cell-based qHTS assay (AID 1963586); further: nearly all actives have a fitted effect of over 45% in size
5-hydroxytryptamine receptor 2A (Homo sapiens), sequence (P28223 whole entry, looked up): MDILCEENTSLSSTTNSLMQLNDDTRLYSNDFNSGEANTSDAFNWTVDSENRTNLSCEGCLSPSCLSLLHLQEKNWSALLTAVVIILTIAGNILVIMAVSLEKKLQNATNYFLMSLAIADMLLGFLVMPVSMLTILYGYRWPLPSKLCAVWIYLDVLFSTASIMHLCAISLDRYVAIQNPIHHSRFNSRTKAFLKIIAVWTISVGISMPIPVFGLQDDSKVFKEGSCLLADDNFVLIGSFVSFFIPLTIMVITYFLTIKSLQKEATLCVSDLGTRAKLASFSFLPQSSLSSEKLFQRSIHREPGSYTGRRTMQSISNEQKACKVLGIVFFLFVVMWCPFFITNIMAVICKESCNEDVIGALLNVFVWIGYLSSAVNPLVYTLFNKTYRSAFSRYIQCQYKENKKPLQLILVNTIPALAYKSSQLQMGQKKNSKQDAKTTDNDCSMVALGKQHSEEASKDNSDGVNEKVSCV
Procedure, shortened: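 Antagonist-mode intracellular calcium assay: DOI (4 nM) added after 5 min compound pre-incubation at room temperature to dye-loaded HTR2A-CHO cells. Fluorescence followed for 3 min, sampled every second.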

[13] = biological target: 5-hydroxytryptamine receptor 2A (Homo sapiens) (UniProt P28223); assay: 5-hydroxytryptamine receptor 2A (HTR2A) small molecule agonists, cell-based qHTS assay (AID 1963587); further: nearly all actives have a fitted effect of over 30% in size
Procedure, shortened: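 HTR2A-CHO cells, plated 18 h at 37 C/5% CO2, dye-loaded 1 h at 37 C; compounds in DMSO added by pin tool (agonist mode). Intracellular calcium flux read as kinetic fluorescence on FDSS over 2 min at 1 s intervals.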

[14] = biological target: Muscarinic acetylcholine receptor M1 (Homo sapiens) (UniProt P11229); assay: Cholinergic receptor muscarinic 1 (CHRM1) small molecule antagonists, cell-based qHTS assay (AID 1963588); further: nearly all actives have a fitted effect of over 40% in size
Muscarinic acetylcholine receptor M1 (Homo sapiens), sequence (P11229 whole entry, looked up): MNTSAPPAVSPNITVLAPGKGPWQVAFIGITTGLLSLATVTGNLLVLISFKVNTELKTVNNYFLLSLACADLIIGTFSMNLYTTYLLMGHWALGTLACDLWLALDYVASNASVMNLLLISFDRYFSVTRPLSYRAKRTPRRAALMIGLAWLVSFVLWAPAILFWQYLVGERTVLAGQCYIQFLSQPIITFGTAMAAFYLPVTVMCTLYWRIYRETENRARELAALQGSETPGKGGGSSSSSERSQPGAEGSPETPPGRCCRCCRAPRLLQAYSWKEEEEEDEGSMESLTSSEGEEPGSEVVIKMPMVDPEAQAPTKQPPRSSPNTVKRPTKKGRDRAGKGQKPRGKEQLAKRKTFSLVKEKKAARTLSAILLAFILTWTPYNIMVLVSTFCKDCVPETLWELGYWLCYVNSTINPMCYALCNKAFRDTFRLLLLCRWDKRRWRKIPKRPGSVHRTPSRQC
Procedure, shortened: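 CHRM1-CHO calcium-flux assay, antagonist mode. Cells were seeded 18 h, dye-loaded 1 h at 37 C and given compound for 5 min at RT, then acetylcholine was added at 50nM. FDSS fluorescence was read 3 min; 15 concentrations, three runs.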

[15] = biological target: Muscarinic acetylcholine receptor M1 (Homo sapiens) (UniProt P11229); assay: Cholinergic receptor muscarinic 1 (CHRM1) small molecule agonists, cell-based qHTS assay (AID 1963589); further: nearly all actives have a fitted effect of over 35% in size
Procedure, shortened: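 Measures agonist-induced intracellular calcium rise. Stable human CHRM1 CHO line, 1 h dye load at 37 C, compounds from DMSO, kinetic fluorescence read.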

[16] = cAMP Responsive Elements (CRE) small molecule agonists, cell-based qHTS assay (AID 1963590)
Procedure, shortened: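 A CRE-responsive beta-lactamase reporter in HEK 293T cells was used. Treatment ran 3 h at 37 C; detection used LiveBLAzer B/G FRET substrate for 2 h at room temperature.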

[17] = cAMP Responsive Elements (CRE) small molecule antagonists, cell-based qHTS assay (AID 1963591; active means well fitted inhibition curve with a large enough effect in the signal ratio in the repeat runs, not every such curve was filed as active; the % refers to the signal ratio)
Procedure, shortened: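 HEK293T cells carrying a CRE-driven beta-lactamase reporter receive compound and NKH477 (0.25 uM final) for 3 h. Fluorescence from LiveBLAzer B/G FRET substrate is read after 2 h at room temperature.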

[18] = biological target: Beta-2 adrenergic receptor (Homo sapiens) (UniProt P07550); assay: Adrenergic beta2 receptor (ADRB2) small molecule antagonists, cell-based qHTS assay (AID 1963592); further: series mostly up to about 92 µM; nearly all actives have a fitted effect of over 50% in size
Beta-2 adrenergic receptor (Homo sapiens), sequence (P07550 whole entry, looked up): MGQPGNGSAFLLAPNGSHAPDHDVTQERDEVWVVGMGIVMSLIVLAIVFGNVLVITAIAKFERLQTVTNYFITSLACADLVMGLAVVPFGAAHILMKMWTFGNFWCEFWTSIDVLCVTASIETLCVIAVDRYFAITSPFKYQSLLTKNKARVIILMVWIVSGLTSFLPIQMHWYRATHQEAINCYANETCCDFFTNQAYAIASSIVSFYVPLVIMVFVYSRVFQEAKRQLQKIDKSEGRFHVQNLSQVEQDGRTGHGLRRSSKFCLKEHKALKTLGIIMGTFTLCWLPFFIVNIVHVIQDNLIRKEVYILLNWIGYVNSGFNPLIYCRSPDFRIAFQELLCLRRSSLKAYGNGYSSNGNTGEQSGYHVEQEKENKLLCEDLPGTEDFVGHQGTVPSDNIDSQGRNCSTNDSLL
Procedure, shortened: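 Cells (CHO, stable ADRB2 overexpression) incubated 18-20hr at 37C; compounds added from DMSO; agonist mix (1nM isoproterenol, 100uM IBMX, 25uM Ro-20-1724) added; 0.5hr RT; d2-cAMP and anti-cAMP-cryptate added; 1hr RT; 665/615 nm read.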

[19] = biological target: Beta-2 adrenergic receptor (Homo sapiens) (UniProt P07550); assay: Adrenergic beta2 receptor (ADRB2) small molecule agonists, cell-based qHTS assay (AID 1963593);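 further: CHO cells stably overexpressing human ADRB2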
Procedure, shortened: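 CHO cells stably over-expressing ADRB2 were plated overnight at 37C, then dosed with compounds plus a stimulation mix containing 100uM IBMX and 25uM Ro-20-1724 for 0.5hr at room temperature. cAMP was measured by HTRF competition, 1hr.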

[20] = biological target: D(2) dopamine receptor (Homo sapiens) (UniProt P14416); assay: Dopamine D2 receptor (DRD2) small molecule agonists, cell-based qHTS assay (AID 1963594); further: nearly all actives have a fitted effect of over 35% in size
D(2) dopamine receptor (Homo sapiens), sequence (P14416 whole entry, looked up): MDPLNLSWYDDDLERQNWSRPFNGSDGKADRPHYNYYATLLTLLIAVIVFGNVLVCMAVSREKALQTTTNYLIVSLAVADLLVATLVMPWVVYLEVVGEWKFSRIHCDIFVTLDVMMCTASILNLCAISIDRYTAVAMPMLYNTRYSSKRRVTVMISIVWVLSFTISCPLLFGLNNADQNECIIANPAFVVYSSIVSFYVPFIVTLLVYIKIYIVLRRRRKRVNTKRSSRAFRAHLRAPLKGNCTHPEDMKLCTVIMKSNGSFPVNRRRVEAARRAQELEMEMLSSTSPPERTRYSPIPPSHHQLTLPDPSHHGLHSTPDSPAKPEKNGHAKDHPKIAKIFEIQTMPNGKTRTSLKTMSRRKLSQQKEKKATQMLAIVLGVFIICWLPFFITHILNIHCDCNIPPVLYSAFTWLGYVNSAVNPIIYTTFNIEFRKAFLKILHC
Procedure, shortened: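 HEK293 cells stably expressing DRD2 were cultured 24 h at 37 C, then given Ro20-1724 (0.1 mM final) and compounds for 10 min at room temperature. NKH477 (200nM) was then added for 30 min. cAMP was read by HTRF.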

Measured: Potency

CO[Si](OC)(OC)c1ccccc1
inactive: [1] | [2] | [3] | [4] | [5] | [6] | [7] | [8] | [9] | [10] | [11] | [12] | [13] | [14] | [15] | [16] | [17] | [18] | [19] | [20]

NC(=S)N/N=C/c1cccnc1
inactive: [1] | [2] | [3] | [4] | [5] | [6] | [7] | [8] | [9] | [10] | [11] | [12] | [13] | [14] | [15] | [16] | [17] | [18] | [19] | [20]

O=C[C@H](O)[C@@H](O)[C@H](O)[C@H](O)CO
inactive: [1] | [2] | [3] | [4] | [5] | [6] | [7] | [8] | [9] | [10] | [11] | [12] | [13] | [14] | [15] | [16] | [17] | [18] | [19] | [20]

[Cl][Nd]([Cl])[Cl]
inactive: [1] | [2] | [3] | [4] | [5] | [6] | [7] | [8] | [9] | [10] | [11] | [12] | [13] | [14] | [15] | [16] | [17] | [18] | [19] | [20]

C=CC(C)(CCC=C(C)C)OC=O (stereo not given)
inactive: [1] | [2] | [3] | [4] | [5] | [6] | [7] | [8] | [9] | [10] | [11] | [12] | [13] | [14] | [15] | [16] | [17] | [18] | [19] | [20]

C=C1[C@H]2CC[C@@H]3[C@H]2C(C)(C)CCC[C@]13C
inactive: [1] | [2] | [3] | [4] | [5] | [6] | [7] | [8] | [9] | [10] | [11] | [12] | [13] | [14] | [15] | [16] | [17] | [18] | [19] | [20]

Cc1cn([C@H]2C[C@H](F)[C@@H](CO)O2)c(=O)[nH]c1=O
inactive: [1] | [2] | [3] | [4] | [5] | [6] | [7] | [8] | [9] | [10] | [11] | [12] | [13] | [14] | [15] | [16] | [17] | [18] | [19] | [20]

O=C[C@H](O)[C@H](O)[C@H](O)CO
inactive: [1] | [2] | [3] | [4] | [5] | [6] | [7] | [8] | [9] | [10] | [11] | [12] | [13] | [14] | [15] | [16] | [17] | [18] | [19] | [20]

CCCCC(CC)COCCO (stereo not given)
inactive: [1] | [2] | [3] | [4] | [5] | [6] | [7] | [8] | [9] | [10] | [11] | [12] | [13] | [14] | [15] | [16] | [17] | [18] | [19] | [20]

OC1OC[C@@H](O)[C@H](O)[C@H]1O (stereo not given in full)
inactive: [1] | [2] | [3] | [4] | [5] | [6] | [7] | [8] | [9] | [10] | [11] | [12] | [13] | [14] | [15] | [16] | [17] | [18] | [19] | [20]

CC1CCCC(=O)C1=O (stereo not given)
inactive: [1] | [2] | [3] | [4] | [5] | [6] | [7] | [8] | [9] | [10] | [11] | [12] | [13] | [14] | [15] | [16] | [17] | [18] | [19] | [20]

CCCO[Si](OCCC)(OCCC)OCCC
inactive: [1] | [2] | [3] | [4] | [5] | [6] | [7] | [8] | [9] | [10] | [11] | [12] | [13] | [14] | [15] | [16] | [17] | [18] | [19] | [20]

CC(C)c1cccc(C(C)C)c1N
inactive: [1] | [2] | [3] | [4] | [5] | [6] | [7] | [8] | [9] | [10] | [11] | [12] | [13] | [14] | [15] | [16] | [17] | [18] | [19] | [20]

CCCCOC(=O)CCCCCCCC(=O)OCCCC
inactive: [1] | [2] | [3] | [4] | [5] | [6] | [7] | [8] | [9] | [10] | [11] | [12] | [13] | [14] | [15] | [16] | [17] | [18] | [19] | [20]
